An excerpt weighted towards active compounds, which were near 19% of everything screened.
TDP1 cell CPT = qHTS for Inhibitors of human tyrosyl-DNA phosphodiesterase 1 (TDP1): qHTS in cells in presence of CPT; chicken DT40 Tdp1-/-;hTDP1 cells + 20 nM CPT, ATP luminescence, 48 h; Potency, µM (highest dose often 46.2 µM), usual class: inhibitors; 420,000 tested, 12% active; AID 686979, 2013; further: nearly all actives have a fitted effect of over 55% in size
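Cell growth measured by CellTiter-Glo luminescence after a minimum 48 h, 37 C compound exposure with 20 nM CPT in Tdp1-knockout DT40 cells stably expressing hTDP1, seeded 400/well; qHTS titration format.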
HT1080NT lethal = qHTS for induction of synthetic lethality in tumor cells producing 2HG: qHTS for the HT-1080-NT fibrosarcoma cell line; 360,000 tested, 1.6% active; HT-1080-NT fibrosarcoma viability, CellTiter-Glo ATP luminescence, 48 h; Potency, µM (series often up to 46.1 µM), most hits filed as cytotoxic; AID 686970, 2013;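 further: NT is the 2HG producing partner of a matched IDH1 knockdown line; nearly all actives have a fitted effect of over 55% in size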
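Luminescent CellTiter-Glo readout after 48 hours of compound exposure at 37 degrees C defined viability of HT-1080-NT cells. Activity was normalized to DMSO wells and cell-free media wells; concentration-response curves were fitted and assigned curve classes.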
TDP1 cell noCPT = qHTS for Inhibitors of human tyrosyl-DNA phosphodiesterase 1 (TDP1): qHTS in cells in absence of CPT; Potency, µM (series often up to 46.2 µM), most hits filed as inhibitors; 420,000 tested, 15% active; DT40 Tdp1-/- hTDP1 cells, no CPT, ATP luminescence, 48 h; further: nearly all actives have a fitted effect of over 55% in size
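Cells were dispensed at 400 per well, compounds added by pin tool, plates incubated ≥48 hr at 37 °C, then CellTiter-Glo added for 30 min at room temperature before luminescence reading. Line: DT40 Tdp1-/- complemented with hTDP1; camptothecin omitted.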
HT1080 IDH1KD tx = qHTS for induction of synthetic lethality in tumor cells producing 2HG: qHTS for the HT-1080-IDH1KD cell line. HT-1080 IDH1 knockdown viability, ATP luminescence, 48 h. Potency, µM (series often up to 46.1 µM), actives largely listed as cytotoxic. 360,000 tested, 2% active. AID 686971, 2013
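IDH1KD HT-1080 cells, 750/well, RPMI + 5% FBS; compound pinned after 2 h settling; 48 h, 37 °C; CellTiter-Glo luminescence; % activity normalised to DMSO and no-cell wells; curves fitted, classed by r2 and efficacy.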
ELG1 DNA repair = qHTS screen for small molecules that inhibit ELG1-dependent DNA repair in human embryonic kidney (HEK293T) cells expressing luciferase-tagged ELG1. HEK293T ELG1-luciferase reporter, luminescence, 16 h; DNA damage induced by 5-fluorouridine. Potency, µM (doses to about 46.1 µM), hits mostly inhibitors. 330,000 tested, 2.3% active; further: nearly all actives have a fitted effect of over 55% in size
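Luminescence from the luciferase reporter, measured 30 min after ONE-Glo reagent at room temperature, was the read-out. Beforehand, 2,000 cells per well were exposed for 16 hr at 37 °C to 5-fluorouridine together with compound or vehicle.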
IL-1B inflam inh = qHTS for Inhibitors of Inflammasome Signaling: IL-1-beta AlphaLISA Primary Screen | 360,000 tested, 4.7% active | THP-1 LPS/ATP IL-1B secretion, AlphaLISA, 16 h; active compounds read low | activity change, % at 57.5 µM; in the data active means activity change below about -50%; inconclusive means mostly about -30% to -49%
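Secreted IL-1B measured by AlphaLISA bead assay after 16 h compound exposure of THP-1 cells; compounds (final up to 57.5 uM) added 1 h before LPS (250 ng/mL) and ATP (1.25 mM) stimulation; lower signal means less secretion.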
Each line names hits and unclear results; the compound was inactive in the other large screens. Unless noted, the call rests on the fitted dose curve; in most records, active means well fitted curve in the direction sought with a large enough effect; inconclusive means small, poorly fitted or top-dose-only effect, or another doubt; inactive means no such curve, though single readings can be large; an effect the other way counts as inactive or inconclusive.

CCOC(=O)C1CCN(C(=O)c2oc3ccc(S(=O)(=O)N4CC(C)CC(C)C4)cc3c2C)CC1 (stereo unspecified)	TDP1 cell CPT 18µM, TDP1 cell noCPT 16µM, ELG1 DNA repair 10µM
COc1cc(C(C)=O)ccc1OCC(=O)Nc1ccc(C)c(S(=O)(=O)N2CCCCCC2)c1	TDP1 cell CPT 8.2µM, TDP1 cell noCPT 16µM, ELG1 DNA repair inconclusive, IL-1B inflam inh -59
N[C@@H](CSCCCO)C(=O)O	none (no result: HT1080NT lethal, HT1080 IDH1KD tx, ELG1 DNA repair, IL-1B inflam inh)
CC[n+]1c(/C=C(\C)SC)sc2ccccc21	TDP1 cell CPT 9.2µM, TDP1 cell noCPT 8.2µM
CC1=C(C(=O)Nc2ccccc2)C(c2cccnc2)n2nc(SCc3ccccc3Cl)nc2N1 (stereo unspecified)	none (no result: HT1080NT lethal, HT1080 IDH1KD tx, ELG1 DNA repair, IL-1B inflam inh)
CSc1ccc(/C=C/c2ccc3cccc(O)c3n2)cc1	TDP1 cell CPT 16.4µM, HT1080NT lethal inconclusive, TDP1 cell noCPT 20.6µM, HT1080 IDH1KD tx inconclusive, ELG1 DNA repair inconclusive
Cc1c(NC(=S)N/N=C/c2cccc(O)c2)c(=O)n(-c2ccccc2)n1C	none
COc1ccc2cc(/C=C3\SC(=S)NC3=O)c(N3CCOCC3)nc2c1	TDP1 cell CPT inconclusive, TDP1 cell noCPT 12µM, HT1080 IDH1KD tx inconclusive, ELG1 DNA repair inconclusive, IL-1B inflam inh -69
CC(=NNC(=S)Nc1ccc(C)cc1)c1ccccn1	TDP1 cell CPT 0.0184µM, HT1080NT lethal inconclusive, TDP1 cell noCPT 0.0184µM, HT1080 IDH1KD tx inconclusive, IL-1B inflam inh inconclusive (no result: ELG1 DNA repair)
CC1CCN2c3ccccc3CC3(C(=O)OC(C)(C)OC3=O)C2C1 (stereo unspecified)	TDP1 cell CPT inconclusive, TDP1 cell noCPT 10µM (no result: HT1080NT lethal, HT1080 IDH1KD tx, ELG1 DNA repair, IL-1B inflam inh)
COCCNC(=O)Cn1cc(/C=N/NC(=O)c2ccc(Oc3ccc(O)cc3)cc2)c2ccccc21	ELG1 DNA repair inconclusive, IL-1B inflam inh -70
CN(C)c1nc(-c2cccc(NS(C)(=O)=O)c2)nc2ccccc12	none (no result: HT1080NT lethal, HT1080 IDH1KD tx, ELG1 DNA repair, IL-1B inflam inh)
Cc1ccc(N=Cc2nc(-c3ccc(C)cc3)oc2O)cc1	none
CC(=O)N/C(=C\c1ccccc1)C(=O)OCc1ccccc1	none
COc1ccc(-c2cc3nc(-c4ccc(Br)cc4)cc(C(F)(F)F)n3n2)cc1	none (no result: HT1080NT lethal, HT1080 IDH1KD tx, ELG1 DNA repair, IL-1B inflam inh)
Cc1ccc(C(=O)N2CCCN(c3nc4cc5c(cc4cc3C#N)OCO5)CC2)cc1	TDP1 cell CPT inconclusive, HT1080NT lethal inconclusive, TDP1 cell noCPT 14.6µM, HT1080 IDH1KD tx 20.6µM, ELG1 DNA repair inconclusive
Cc1ccc(C(C)C)c(OCC(=O)NNC(=O)Cn2[nH]c(=O)c3ccccc3c2=O)c1	none
CCc1ccccc1NC(=S)N(CCN1CCCCC1)Cc1ccco1	TDP1 cell noCPT inconclusive
CC(C)Oc1ccc(CN2CCCC(CO)(Cc3ccccc3)C2)cc1CO (stereo unspecified)	TDP1 cell CPT 29µM, TDP1 cell noCPT inconclusive, IL-1B inflam inh -54
Cc1cnc(CNc2ncncc2-c2ccoc2)cn1	none (no result: HT1080NT lethal, HT1080 IDH1KD tx, ELG1 DNA repair, IL-1B inflam inh)
C(=C\c1nc2ccccc2[nH]1)/c1ccccc1	TDP1 cell CPT 15µM, HT1080NT lethal 18µM, TDP1 cell noCPT 16µM, HT1080 IDH1KD tx 18µM, ELG1 DNA repair inconclusive
CCCCN(C(=O)c1cc(S(=O)(=O)N2CCCCC2)ccc1Cl)c1c(N)n(CC(C)C)c(=O)[nH]c1=O	none (no result: ELG1 DNA repair)
O=C(/C(=C/c1ccc(Cl)cc1)c1nc2ccccc2[nH]1)c1ccccc1	TDP1 cell CPT 13µM, HT1080NT lethal 2.9µM, TDP1 cell noCPT 7.3µM, HT1080 IDH1KD tx 4.1µM, ELG1 DNA repair inconclusive, IL-1B inflam inh -101
COc1ccc(CN2CC[C@H]3C=CC[C@@H](C(=O)Nc4nccs4)[C@H]3C2=O)cc1OC	none (no result: HT1080NT lethal, HT1080 IDH1KD tx, ELG1 DNA repair, IL-1B inflam inh)
COc1cc(/C=C2\SC(=S)N(CCC(=O)NC3CCCC3)C2=O)cc(OC)c1OC	TDP1 cell CPT inconclusive, TDP1 cell noCPT inconclusive, IL-1B inflam inh inconclusive

Screening results deposited in PubChem BioAssay by National Center for Advancing Translational Sciences (NCATS).
